# Results reported in paper PMC7862700, “An all-to-all approach to the identification of sequence-specific readers for epigenetic DNA modifications on cytosine”.
# Legend:
# Experiment in all cases: DAPPL (digital affinity profiling via proximity ligation, sequencing); 10 mM Tris-HCl pH 7.5, 50 mM NaCl, 1 mM DTT, 4% glycerol, room temperature, 30 min; GST-TFs on glutathione beads, 16-mer random dsDNA library, 0.1% formaldehyde crosslink after washing; high values mean tight binding
# FLI1 = target: T1, FLI1 (Homo sapiens, UniProt Q01543 1-452); conditions: protein: recombinant; tags: N-terminal GST; dsDNA, one strand shown
# T1 sequence: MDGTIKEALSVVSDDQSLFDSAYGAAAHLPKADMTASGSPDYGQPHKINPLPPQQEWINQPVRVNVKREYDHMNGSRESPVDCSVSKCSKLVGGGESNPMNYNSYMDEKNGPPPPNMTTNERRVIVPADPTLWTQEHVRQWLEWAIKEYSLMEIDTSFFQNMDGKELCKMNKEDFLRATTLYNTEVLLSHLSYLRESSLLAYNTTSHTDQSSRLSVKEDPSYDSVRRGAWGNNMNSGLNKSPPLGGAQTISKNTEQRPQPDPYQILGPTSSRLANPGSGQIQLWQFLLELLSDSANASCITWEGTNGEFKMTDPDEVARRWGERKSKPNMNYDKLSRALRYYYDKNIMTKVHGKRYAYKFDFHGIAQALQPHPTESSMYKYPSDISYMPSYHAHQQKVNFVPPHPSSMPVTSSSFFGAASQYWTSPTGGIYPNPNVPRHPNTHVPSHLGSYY
# Summary of the method: (§1)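 GST fusions of human transcription factors were expressed in yeast and captured with glutathione beads. Once given DNA barcodes and pooled alongside a tag-only sample, they were incubated for 30 min at room temperature with 200 nmole of a random double-stranded 16-mer DNA library in Tris/NaCl/DTT/glycerol buffer, then washed, crosslinked (0.1% formaldehyde), proximity-ligated, PCR-amplified and sequenced on an Illumina NextSeq500. The binding signal of each hexamer is its read frequency for a factor divided by its frequency for the tag-only sample.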
# ELK1 = target: T2, ELK1 (Homo sapiens, UniProt P19419 1-428); conditions: protein: recombinant; tags: N-terminal GST; dsDNA, one strand shown
# T2 sequence: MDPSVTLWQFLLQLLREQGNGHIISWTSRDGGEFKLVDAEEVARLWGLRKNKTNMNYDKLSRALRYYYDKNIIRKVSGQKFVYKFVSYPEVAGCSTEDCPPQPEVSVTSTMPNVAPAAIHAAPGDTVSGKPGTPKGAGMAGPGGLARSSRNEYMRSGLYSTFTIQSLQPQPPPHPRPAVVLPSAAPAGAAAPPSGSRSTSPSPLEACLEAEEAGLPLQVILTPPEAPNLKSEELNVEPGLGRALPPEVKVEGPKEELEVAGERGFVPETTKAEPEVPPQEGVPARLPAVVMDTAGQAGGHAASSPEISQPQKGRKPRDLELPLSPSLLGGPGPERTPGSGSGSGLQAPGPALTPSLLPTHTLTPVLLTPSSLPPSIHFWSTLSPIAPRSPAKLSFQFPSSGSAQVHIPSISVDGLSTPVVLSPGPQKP
# Summary of the method: as §1
# GABPA = target: T3, GABPA (Homo sapiens, UniProt Q06546 1-454); conditions: protein: recombinant; tags: N-terminal GST; dsDNA, one strand shown
# T3 sequence: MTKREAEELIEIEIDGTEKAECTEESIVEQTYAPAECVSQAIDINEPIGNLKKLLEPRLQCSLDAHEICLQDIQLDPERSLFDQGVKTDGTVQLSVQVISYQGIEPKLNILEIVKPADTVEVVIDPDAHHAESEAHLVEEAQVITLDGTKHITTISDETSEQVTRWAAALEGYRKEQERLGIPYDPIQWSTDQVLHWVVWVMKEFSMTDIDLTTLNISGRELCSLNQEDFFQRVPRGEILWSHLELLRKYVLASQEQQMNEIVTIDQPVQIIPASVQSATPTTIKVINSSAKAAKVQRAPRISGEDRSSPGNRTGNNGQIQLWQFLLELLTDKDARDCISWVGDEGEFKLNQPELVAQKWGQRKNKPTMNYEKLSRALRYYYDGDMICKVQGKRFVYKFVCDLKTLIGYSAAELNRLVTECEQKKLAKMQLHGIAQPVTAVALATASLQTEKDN
# Summary of the method: as §1
# ERG = target: T4, ERG (Homo sapiens, UniProt P11308 1-479); conditions: protein: recombinant; tags: N-terminal GST; dsDNA, one strand shown
# T4 sequence: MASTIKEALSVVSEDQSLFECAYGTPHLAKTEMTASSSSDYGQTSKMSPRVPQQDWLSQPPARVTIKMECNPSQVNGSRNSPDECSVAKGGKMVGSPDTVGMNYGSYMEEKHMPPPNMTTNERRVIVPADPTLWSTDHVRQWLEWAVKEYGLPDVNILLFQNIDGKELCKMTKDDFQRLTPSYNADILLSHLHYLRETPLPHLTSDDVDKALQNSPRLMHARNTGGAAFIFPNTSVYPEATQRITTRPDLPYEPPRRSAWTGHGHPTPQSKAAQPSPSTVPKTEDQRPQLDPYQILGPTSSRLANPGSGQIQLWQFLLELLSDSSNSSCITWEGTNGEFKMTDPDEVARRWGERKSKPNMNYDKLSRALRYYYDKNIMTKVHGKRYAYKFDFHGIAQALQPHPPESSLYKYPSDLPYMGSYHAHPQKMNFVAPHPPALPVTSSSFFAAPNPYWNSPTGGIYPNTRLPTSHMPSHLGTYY
# Summary of the method: as §1
# ELF1 = ELF1 (Homo sapiens, UniProt P32519 1-619); conditions: protein: recombinant; tags: N-terminal GST; dsDNA, one strand shown
# Summary of the method: as §1
# EHF = target: T5, EHF (Homo sapiens, UniProt Q9NZC4 1-300); conditions: protein: recombinant; tags: N-terminal GST; dsDNA, one strand shown
# T5 sequence: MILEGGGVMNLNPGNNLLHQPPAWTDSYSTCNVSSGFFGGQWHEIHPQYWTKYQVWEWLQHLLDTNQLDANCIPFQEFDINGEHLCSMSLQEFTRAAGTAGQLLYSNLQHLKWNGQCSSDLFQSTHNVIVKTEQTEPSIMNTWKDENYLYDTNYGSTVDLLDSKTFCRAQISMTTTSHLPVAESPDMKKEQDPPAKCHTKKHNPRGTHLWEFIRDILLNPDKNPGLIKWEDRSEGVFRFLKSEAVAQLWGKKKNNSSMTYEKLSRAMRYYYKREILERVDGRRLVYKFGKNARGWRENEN
# Summary of the method: as §1
# SPI1 = SPI1 (Homo sapiens, UniProt P17947 1-270); conditions: protein: recombinant; tags: N-terminal GST; dsDNA, one strand shown
# Summary of the method: as §1
# SPIB = SPIB (Homo sapiens, UniProt Q01892 1-262); conditions: protein: recombinant; tags: N-terminal GST; dsDNA, one strand shown
# Summary of the method: as §1
# ELK3 = target: T6, ELK3 (Homo sapiens, UniProt P41970 1-407); conditions: protein: recombinant; tags: N-terminal GST; dsDNA, one strand shown
# T6 sequence: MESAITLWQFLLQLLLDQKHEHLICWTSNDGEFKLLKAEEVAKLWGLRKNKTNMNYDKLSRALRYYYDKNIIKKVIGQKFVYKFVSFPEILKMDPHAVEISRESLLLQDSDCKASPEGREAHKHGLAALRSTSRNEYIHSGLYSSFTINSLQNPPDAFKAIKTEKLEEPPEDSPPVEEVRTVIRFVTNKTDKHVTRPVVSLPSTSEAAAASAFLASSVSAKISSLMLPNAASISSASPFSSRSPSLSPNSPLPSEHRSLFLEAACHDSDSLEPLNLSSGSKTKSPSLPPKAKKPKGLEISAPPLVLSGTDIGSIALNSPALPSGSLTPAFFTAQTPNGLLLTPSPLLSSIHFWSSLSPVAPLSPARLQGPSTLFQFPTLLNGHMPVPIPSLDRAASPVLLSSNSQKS
# Summary of the method: as §1
# FEV = target: T7, FEV (Homo sapiens, UniProt Q99581 1-238); conditions: protein: recombinant; tags: N-terminal GST; dsDNA, one strand shown
# T7 sequence: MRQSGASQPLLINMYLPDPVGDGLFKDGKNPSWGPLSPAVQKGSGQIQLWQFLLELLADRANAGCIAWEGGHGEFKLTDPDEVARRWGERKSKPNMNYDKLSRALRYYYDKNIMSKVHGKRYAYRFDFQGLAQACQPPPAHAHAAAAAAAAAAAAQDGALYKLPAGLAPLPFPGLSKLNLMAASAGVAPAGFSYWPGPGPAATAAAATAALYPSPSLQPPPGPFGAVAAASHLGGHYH
# Summary of the method: as §1
# ETV5 = ETV5 (Homo sapiens, UniProt P41161 1-510); conditions: protein: recombinant; tags: N-terminal GST; dsDNA, one strand shown
# Summary of the method: as §1
# HSF1 = HSF1 (Homo sapiens, UniProt Q00613 1-529); conditions: protein: recombinant; tags: N-terminal GST; chain copies: 3; dsDNA, one strand shown
# Summary of the method: as §1
# SPIC = target: T8, SPIC (Homo sapiens, UniProt Q8N5J4 1-248); conditions: protein: recombinant; tags: N-terminal GST; dsDNA, one strand shown
# T8 sequence: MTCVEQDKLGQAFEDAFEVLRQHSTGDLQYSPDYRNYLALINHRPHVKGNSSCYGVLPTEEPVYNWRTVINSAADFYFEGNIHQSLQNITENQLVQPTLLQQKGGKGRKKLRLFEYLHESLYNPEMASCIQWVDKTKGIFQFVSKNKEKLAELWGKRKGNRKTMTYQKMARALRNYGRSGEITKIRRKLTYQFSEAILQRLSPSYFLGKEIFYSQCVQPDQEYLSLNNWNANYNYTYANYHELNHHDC
# Summary of the method: as §1
# ELF4 = ELF4 (Homo sapiens, UniProt Q99607 1-663); conditions: protein: recombinant; tags: N-terminal GST; dsDNA, one strand shown
# Summary of the method: as §1
# ELK4 = target: T9, ELK4 (Homo sapiens, UniProt P28324-2 1-405); conditions: protein: recombinant; tags: N-terminal GST; dsDNA, one strand shown
# T9 sequence: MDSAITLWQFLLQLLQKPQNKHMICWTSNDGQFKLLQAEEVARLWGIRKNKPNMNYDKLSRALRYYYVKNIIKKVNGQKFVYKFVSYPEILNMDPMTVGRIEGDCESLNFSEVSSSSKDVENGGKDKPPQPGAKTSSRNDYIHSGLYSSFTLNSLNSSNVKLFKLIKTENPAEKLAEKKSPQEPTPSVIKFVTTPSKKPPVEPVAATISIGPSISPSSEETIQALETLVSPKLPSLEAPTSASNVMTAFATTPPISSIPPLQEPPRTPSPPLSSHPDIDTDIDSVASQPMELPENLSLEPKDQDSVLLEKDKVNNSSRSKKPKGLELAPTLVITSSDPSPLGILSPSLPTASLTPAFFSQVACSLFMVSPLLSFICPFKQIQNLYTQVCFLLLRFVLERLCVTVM
# Summary of the method: as §1
# ETV2 = target: T10, ETV2 (Homo sapiens, UniProt O00321 1-342); conditions: protein: recombinant; tags: N-terminal GST; dsDNA, one strand shown
# T10 sequence: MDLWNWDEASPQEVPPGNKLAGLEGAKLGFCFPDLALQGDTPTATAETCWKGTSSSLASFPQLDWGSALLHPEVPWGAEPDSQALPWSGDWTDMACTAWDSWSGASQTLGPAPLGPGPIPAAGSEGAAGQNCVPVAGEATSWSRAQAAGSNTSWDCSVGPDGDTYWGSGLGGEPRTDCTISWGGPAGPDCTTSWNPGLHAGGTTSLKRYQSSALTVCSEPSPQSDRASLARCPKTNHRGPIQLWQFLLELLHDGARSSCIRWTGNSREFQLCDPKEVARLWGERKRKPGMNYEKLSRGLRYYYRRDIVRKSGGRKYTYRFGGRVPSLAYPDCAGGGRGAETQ
# Summary of the method: as §1
# ELF3 = target: T11, ELF3 (Homo sapiens, UniProt P78545 1-371); conditions: protein: recombinant; tags: N-terminal GST; dsDNA, one strand shown
# T11 sequence: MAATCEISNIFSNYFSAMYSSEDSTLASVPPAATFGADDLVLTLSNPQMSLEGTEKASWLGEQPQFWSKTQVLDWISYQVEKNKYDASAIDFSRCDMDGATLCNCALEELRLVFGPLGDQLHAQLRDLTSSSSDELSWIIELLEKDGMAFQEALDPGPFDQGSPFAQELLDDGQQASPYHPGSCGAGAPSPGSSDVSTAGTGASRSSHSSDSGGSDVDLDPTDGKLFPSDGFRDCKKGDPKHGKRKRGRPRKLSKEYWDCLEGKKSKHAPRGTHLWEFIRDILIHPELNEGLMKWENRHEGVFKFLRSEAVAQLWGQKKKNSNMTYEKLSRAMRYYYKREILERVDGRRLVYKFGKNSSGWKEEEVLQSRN
# Summary of the method: as §1
# CRX = CRX (Homo sapiens, UniProt O43186 1-299); conditions: protein: recombinant; tags: N-terminal GST; dsDNA, one strand shown
# Summary of the method: as §1
# ETV1 = ETV1 (Homo sapiens, UniProt P50549 1-477); conditions: protein: recombinant; tags: N-terminal GST; dsDNA, one strand shown
# Summary of the method: as §1
# Sequence of SPIB (Q01892 whole entry): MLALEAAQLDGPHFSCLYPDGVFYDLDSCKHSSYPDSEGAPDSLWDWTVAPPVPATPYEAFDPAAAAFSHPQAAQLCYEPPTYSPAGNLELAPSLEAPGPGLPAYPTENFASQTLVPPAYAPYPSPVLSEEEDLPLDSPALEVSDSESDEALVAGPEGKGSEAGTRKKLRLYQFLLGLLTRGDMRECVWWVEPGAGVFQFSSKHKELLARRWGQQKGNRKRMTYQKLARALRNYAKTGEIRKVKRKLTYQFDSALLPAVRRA
# Sequence of ELF1 (P32519 whole entry): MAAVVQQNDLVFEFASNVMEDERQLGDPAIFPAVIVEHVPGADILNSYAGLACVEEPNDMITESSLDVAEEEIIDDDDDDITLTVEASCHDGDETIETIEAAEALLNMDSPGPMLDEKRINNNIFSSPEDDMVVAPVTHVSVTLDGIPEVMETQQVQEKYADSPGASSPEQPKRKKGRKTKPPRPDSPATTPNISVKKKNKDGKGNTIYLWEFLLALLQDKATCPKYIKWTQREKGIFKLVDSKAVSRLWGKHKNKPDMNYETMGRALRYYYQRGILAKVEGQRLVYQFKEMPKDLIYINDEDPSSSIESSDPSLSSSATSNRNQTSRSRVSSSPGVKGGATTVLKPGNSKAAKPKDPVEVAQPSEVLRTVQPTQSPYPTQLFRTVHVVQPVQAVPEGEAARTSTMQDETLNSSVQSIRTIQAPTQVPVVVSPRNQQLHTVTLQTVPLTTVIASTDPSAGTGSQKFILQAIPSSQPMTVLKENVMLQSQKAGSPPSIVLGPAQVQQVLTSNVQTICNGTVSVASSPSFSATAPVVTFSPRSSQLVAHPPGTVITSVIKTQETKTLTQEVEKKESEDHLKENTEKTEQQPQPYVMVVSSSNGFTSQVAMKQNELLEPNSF
# Sequence of HSF1 (Q00613 whole entry): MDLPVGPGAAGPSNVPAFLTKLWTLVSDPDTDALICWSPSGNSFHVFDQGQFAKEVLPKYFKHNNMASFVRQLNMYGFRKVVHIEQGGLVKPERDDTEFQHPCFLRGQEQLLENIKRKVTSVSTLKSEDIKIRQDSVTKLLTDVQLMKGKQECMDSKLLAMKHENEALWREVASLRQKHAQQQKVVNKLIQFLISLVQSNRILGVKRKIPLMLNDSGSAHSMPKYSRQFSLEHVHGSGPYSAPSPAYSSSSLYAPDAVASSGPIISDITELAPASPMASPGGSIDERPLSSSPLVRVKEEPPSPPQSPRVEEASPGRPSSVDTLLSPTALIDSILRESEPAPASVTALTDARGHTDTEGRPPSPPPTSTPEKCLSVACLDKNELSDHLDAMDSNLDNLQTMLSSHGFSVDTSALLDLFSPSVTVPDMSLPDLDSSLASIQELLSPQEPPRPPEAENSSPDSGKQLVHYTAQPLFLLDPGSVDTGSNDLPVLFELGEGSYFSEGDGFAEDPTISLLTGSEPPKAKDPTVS
# Sequence of ETV1 (P50549 whole entry): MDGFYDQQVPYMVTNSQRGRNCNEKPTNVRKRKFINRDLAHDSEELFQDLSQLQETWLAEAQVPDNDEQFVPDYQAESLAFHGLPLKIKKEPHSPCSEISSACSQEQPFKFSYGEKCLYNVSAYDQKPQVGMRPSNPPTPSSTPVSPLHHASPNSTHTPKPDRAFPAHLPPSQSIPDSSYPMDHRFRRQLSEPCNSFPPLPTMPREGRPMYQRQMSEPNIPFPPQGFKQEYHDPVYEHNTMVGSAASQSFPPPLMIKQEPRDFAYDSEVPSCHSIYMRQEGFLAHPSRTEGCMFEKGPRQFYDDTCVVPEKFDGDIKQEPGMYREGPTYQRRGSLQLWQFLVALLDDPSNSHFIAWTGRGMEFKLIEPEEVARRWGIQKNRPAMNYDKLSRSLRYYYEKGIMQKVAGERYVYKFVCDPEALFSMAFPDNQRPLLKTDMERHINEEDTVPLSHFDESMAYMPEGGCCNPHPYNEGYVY
# Sequence of ETV5 (P41161 whole entry): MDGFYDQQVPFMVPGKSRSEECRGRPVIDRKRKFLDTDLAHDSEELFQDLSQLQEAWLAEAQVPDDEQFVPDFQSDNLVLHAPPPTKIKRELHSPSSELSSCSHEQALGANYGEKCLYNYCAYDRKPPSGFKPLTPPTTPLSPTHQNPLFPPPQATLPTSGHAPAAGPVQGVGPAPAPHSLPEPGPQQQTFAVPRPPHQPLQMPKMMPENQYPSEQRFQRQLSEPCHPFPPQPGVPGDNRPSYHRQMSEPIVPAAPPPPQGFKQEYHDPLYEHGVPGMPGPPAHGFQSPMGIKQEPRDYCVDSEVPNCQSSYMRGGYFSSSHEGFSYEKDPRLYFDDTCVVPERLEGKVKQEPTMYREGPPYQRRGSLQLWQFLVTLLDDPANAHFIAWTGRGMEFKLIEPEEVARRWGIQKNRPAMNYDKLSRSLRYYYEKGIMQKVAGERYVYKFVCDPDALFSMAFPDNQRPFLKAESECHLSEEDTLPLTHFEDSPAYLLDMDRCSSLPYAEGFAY
# Sequence of ELF4 (Q99607 whole entry): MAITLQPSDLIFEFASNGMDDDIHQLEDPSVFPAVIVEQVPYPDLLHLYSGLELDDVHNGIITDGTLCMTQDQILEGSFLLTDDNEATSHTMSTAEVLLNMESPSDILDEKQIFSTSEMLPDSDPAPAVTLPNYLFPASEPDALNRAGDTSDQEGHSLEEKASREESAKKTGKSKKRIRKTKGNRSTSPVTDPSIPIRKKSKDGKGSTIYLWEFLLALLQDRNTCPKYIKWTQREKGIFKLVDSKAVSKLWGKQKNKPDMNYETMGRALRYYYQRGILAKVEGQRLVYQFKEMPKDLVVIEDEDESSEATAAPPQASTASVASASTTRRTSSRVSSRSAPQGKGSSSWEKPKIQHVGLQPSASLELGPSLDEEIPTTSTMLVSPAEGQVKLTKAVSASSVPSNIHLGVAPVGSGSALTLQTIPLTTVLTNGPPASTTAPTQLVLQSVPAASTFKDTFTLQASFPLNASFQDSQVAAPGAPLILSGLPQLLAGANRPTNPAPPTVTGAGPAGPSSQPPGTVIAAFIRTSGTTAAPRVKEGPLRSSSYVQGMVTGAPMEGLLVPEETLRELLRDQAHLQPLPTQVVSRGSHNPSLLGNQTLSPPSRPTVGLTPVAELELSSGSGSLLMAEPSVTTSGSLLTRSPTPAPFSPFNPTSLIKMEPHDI
# Sequence of CRX (O43186 whole entry): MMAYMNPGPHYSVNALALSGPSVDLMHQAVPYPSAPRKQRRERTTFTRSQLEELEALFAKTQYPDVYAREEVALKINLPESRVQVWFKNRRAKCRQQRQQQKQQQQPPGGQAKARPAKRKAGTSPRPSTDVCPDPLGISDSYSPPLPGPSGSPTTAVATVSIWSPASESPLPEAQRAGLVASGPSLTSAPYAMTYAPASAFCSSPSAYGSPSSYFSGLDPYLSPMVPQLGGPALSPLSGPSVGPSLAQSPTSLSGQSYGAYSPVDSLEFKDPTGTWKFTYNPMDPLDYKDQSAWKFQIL
sequence,measurement,setting,value
AGTACT,binding signal,FLI1,"1.22 fold enrichment (6-mer frequency, TF over GST control)"
same,binding signal,ELK1,"1.41 fold enrichment (6-mer frequency, TF over GST control)"
same,binding signal,GABPA,"1.19 fold enrichment (6-mer frequency, TF over GST control)"
same,binding signal,ERG,"1.25 fold enrichment (6-mer frequency, TF over GST control)"
same,binding signal,ELF1,"1.22 fold enrichment (6-mer frequency, TF over GST control)"
same,binding signal,EHF,"1.27 fold enrichment (6-mer frequency, TF over GST control)"
same,binding signal,SPI1,"1.25 fold enrichment (6-mer frequency, TF over GST control)"
same,binding signal,SPIB,"1.13 fold enrichment (6-mer frequency, TF over GST control)"
same,binding signal,ELK3,"1.44 fold enrichment (6-mer frequency, TF over GST control)"
same,binding signal,FEV,"1.28 fold enrichment (6-mer frequency, TF over GST control)"
same,binding signal,ETV5,"1.19 fold enrichment (6-mer frequency, TF over GST control)"
same,binding signal,HSF1,"1.03 fold enrichment (6-mer frequency, TF over GST control)"
same,binding signal,SPIC,"1.35 fold enrichment (6-mer frequency, TF over GST control)"
same,binding signal,ELF4,"1.19 fold enrichment (6-mer frequency, TF over GST control)"
same,binding signal,ELK4,"1.12 fold enrichment (6-mer frequency, TF over GST control)"
same,binding signal,ETV2,"1.11 fold enrichment (6-mer frequency, TF over GST control)"
same,binding signal,ELF3,"1.29 fold enrichment (6-mer frequency, TF over GST control)"
same,binding signal,CRX,"1.02 fold enrichment (6-mer frequency, TF over GST control)"
same,binding signal,ETV1,"1.19 fold enrichment (6-mer frequency, TF over GST control)"
